From the supplement of paper PMC10338343
± gives the standard deviation.

What follows are sequences tested on MILI (PIWIL2) piRISC loaded with L1MC piRNA (26 nt) (assay: pre-steady-state target cleavage rate (min^-1); guide: L1MC piRNA 5'p-UAACUAAAUACUAUGCAAGCUGUAGG; MIWI and MILI are mouse PIWI proteins and EfPiwi is from a freshwater sponge; tags in brackets are library labels; higher = faster piRNA-guided slicing of the target). Conditions: auxiliary factor: 500 nM mouse GTSF1.
Outline: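 With or without 500 nM GTSF1 partner protein, 1 nM active affinity-purified piRISC carrying one synthetic guide was mixed with 0.1 nM transcribed, DNA-blocked target RNA library in HEPES–potassium acetate buffer at 33 °C for 0–8 or 0–960 min. Uncleaved targets were sequenced and normalised to depth and to weakly complementary targets, three trials were pooled, and k3 was capped at 0.0001 min^-1. The pre-steady-state cleavage rate came from a burst-and-steady-state fit.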
For UCCUGGAUGUGCUUGCUUAGUAUUUAGUUA, the “pre-steady-state target cleavage rate” value was 0.094 ± 0.013.
UCCUGGAUGUCGUUGCAUAGUAUAUUAGUUA was tested, and the “pre-steady-state target cleavage rate” value was 0.121 ± 0.023.
With UCCUGGAUGUGCAUGGAUAGUAUUUAGUUA the “pre-steady-state target cleavage rate” value was 0.11 ± 0.013.
With UCCUGGAUCAGCUUGCAUUGUUUUUAGUUA the “pre-steady-state target cleavage rate” value was 0.0121 ± 0.0054.
For UCCUGCUACAGCUUUCAUAGUAUUUAGUUA, the “pre-steady-state target cleavage rate” value was 0.188 ± 0.021.
In the case of UCCUGGAUGUGCUUGCUAAGUAUUUAGUUA, the “pre-steady-state target cleavage rate” value is reported as 0.0146 ± 0.0062.
In the case of UCCUGGAACAGCUUGCGUAGUAUUUAGUUA, the “pre-steady-state target cleavage rate” value is reported as 0.277 ± 0.016.
With UCCUGGAUGUCCUUGGAUAGUUUUUAGUUA the “pre-steady-state target cleavage rate” value was 0.0144 ± 0.0045.
For UCCUGGAUGUGCUUGCAUUGUUUUUAGUUA, the “pre-steady-state target cleavage rate” value was 0.00733 ± 0.005.
UCCUGGUACAGCAUGCAUAGUAUUUUGUUA was tested, and the “pre-steady-state target cleavage rate” value was 0.11 ± 0.022.
For UCCUGGAUGUGCUUGCAAGUAUUUAGUUA, the “pre-steady-state target cleavage rate” value was 0.00781 ± 0.0036.
UCCUGCUACAGCUUACAUAGUAUUUAGUUA was tested, and the “pre-steady-state target cleavage rate” value was 0.274 ± 0.026.
UCCUGGAUGUCGUUGCAUAGUAUUUCAGUUA was tested, and the “pre-steady-state target cleavage rate” value was 0.0621 ± 0.017.
With UCCUGGAUGUGGAUGCAUAGUAUUUAGUAA the “pre-steady-state target cleavage rate” value was 0.0714 ± 0.012.
For UCCUGGUACAGCUACGAUAGUAUUUAGUUA, the “pre-steady-state target cleavage rate” value was 0.15 ± 0.016.
UCCUGGAUGUGCUUGGAUAGUUUUUAGUUA was tested, and the “pre-steady-state target cleavage rate” value was 0.00761 ± 0.0046.
UCCUGGAUGUCCUUGCAUAGUAUAUAGUUA was tested, and the “pre-steady-state target cleavage rate” value was 0.149 ± 0.026.
With UCCUGGAUGAGCUUGCAUAGAUUUUAGUUA the “pre-steady-state target cleavage rate” value was 0.0099 ± 0.0044.
In the case of UCCUGGAUGUCCUAGCAUAGUAUAUAGUUA, the “pre-steady-state target cleavage rate” value is reported as 0.0912 ± 0.02.
UCCUGGAUGUCGAUGGCAUAGUAUUUAGUUA was tested, and the “pre-steady-state target cleavage rate” value was 0.0677 ± 0.014.
UCCUGGAUGUCGAUGCAUAGUAUUUAGUCA was tested, and the “pre-steady-state target cleavage rate” value was 0.111 ± 0.02.
For UCCUGGAUCAGCUUGCAAUGUAUUUAGUAA, the “pre-steady-state target cleavage rate” value was 0.0826 ± 0.014.
For UCCUGGUACAGCUUGCAUAGAUAUUUAGUUA, the “pre-steady-state target cleavage rate” value was 0.0243 ± 0.011.
UCCUGGAUGACCUUGCAUACUAUUUAGUUA was tested, and the “pre-steady-state target cleavage rate” value was 0.062 ± 0.019.
